D2 PAM-1 – HTS Assay for Positive Allosteric Modulators of the Human D2 Dopamine Receptor: Primary Screen for Potentiators; D(2) dopamine receptor (Homo sapiens), P14416; actives 0.34% (n = 340,000); HEK293 T-REx D2, calcium flux, EC20 dopamine potentiation; potentiation, % at 10 µM;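 active = potentiation over 3 SD above the plate norm, cut at about 30% in these data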; note: 0% is about no effect
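Using a no-wash calcium dye in inducible, force-coupled HEK293 Trex cells expressing D2, we tracked fluorescence each second for 180 s after compound, then for 180 s after EC20 dopamine to detect augmented signalling.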
D2 ag-1 – HTS Assay for Allosteric Agonists of the Human D2 Dopamine Receptor: Primary Screen for Agonists. D(2) dopamine receptor (Homo sapiens), P14416. HEK293 T-REx D2 cells, calcium flux agonist mode. activation, % at 2 µM. actives 0.53% (n = 340,000). AID 485358, 2010;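 active = activation over 3 SD above normal in the single-dose calcium agonist read, cut at about 30% in these data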; note: 0% is about no effect
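Tetracycline-induced HEK293 Trex cells with D2 receptor force-coupled to calcium signaling, plated overnight at 30 C and loaded with no-wash calcium dye. Calcium flux read kinetically for 180 s after compound addition; responses flag agonists.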
D2 antagonist – HTS Assay for Allosteric Antagonists of the Human D2 Dopamine Receptor: Primary Screen for Antagonists; HEK293 TREx D2 cells, calcium flux, dopamine EC80; actives 2% (n = 340,000); D(2) dopamine receptor (Homo sapiens), P14416; inhibition, % at 10 µM; in the data active = inhibition above about 30%; inactive = below that, where a call was filed; note: 0% is about no effect
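Inhibition of EC80 dopamine-driven calcium flux, recorded kinetically, defines activity here; cells are a tetracycline-induced HEK293 T-REx line expressing force-coupled D2.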
D2 ag-2 – Beta-Arrestin HTS for Positive Allosteric Modulators of the Human D2 Dopamine Receptor: Agonists. DiscoveRx PathHunter D2 beta-arrestin, luminescence, 90 min; 100% = 57 uM dopamine signal. activation, % (test concentration not listed). actives 0.084% (n = 360,000); in the data active = activation above about 40%; inconclusive = between about 15% and that limit
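Agonist mode: compounds alone added to overnight-plated D2 PathHunter cells for 90 min at 37 C, with 57 uM final dopamine (EC100) defining full response. Beta-arrestin recruitment detected by chemiluminescent reagent, read after 1 h at ambient temperature.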
D2 PAM-2 – Beta-Arrestin HTS for Positive Allosteric Modulators of the Human D2 Dopamine Receptor: Potentiators. D(2) dopamine receptor (Homo sapiens), P14416. DiscoveRx D2 beta-arrestin cells, luminescence, 90 min; 100% = 57 uM dopamine signal. potentiation, % (no concentration beside the values). actives 0.23% (n = 360,000); in the data active = potentiation above about 50%; inconclusive = mostly about 30% to 49%
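PathHunter beta-arrestin assay in DiscoveRx D2 cells. Compounds were added with an EC20 of dopamine (50 nM final) for 90 min at 37 deg C. Luminescence was read 1 h after detection reagent, with 57 uM dopamine as the EC100 control.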
B2AR arrestin – qHTS assay of beta-arrestin-biased ligands of beta2-adrenergic receptor; Beta-2 adrenergic receptor (Homo sapiens), P07550; beta-arrestin recruitment to beta2AR, cell-based reporter; Potency, µM (doses to about 46.1 µM), for the others: at the top dose activation, most hits filed as activators; actives 0.02% (n = 330,000);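 note: potency is the fitted concentration of half-maximal effect; 0% = DMSO controls and full agonism = EC100 isoproterenol or metaproterenol; nearly all actives have a fitted effect of over 65% in size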
D3 ag – qHTS of D3 Dopamine Receptor Agonist: D3 Dopamine Receptor B-arrestin Agonist Confirmatory Assay; Potency, µM (series often up to 76.9 µM), without a hit: at the highest dose activation, hits mostly activators; shares compounds with D2 ag-1; DiscoveRx D3 beta-arrestin cells, luminescence, 90 min; AID 720506, 2013; actives 4% (n = 2,300);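 note: potency is the fitted concentration of half-maximal effect; 100% = dopamine control response; nearly all actives have a fitted effect of over 70% in size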
Target sequence (P35462 whole entry, looked up): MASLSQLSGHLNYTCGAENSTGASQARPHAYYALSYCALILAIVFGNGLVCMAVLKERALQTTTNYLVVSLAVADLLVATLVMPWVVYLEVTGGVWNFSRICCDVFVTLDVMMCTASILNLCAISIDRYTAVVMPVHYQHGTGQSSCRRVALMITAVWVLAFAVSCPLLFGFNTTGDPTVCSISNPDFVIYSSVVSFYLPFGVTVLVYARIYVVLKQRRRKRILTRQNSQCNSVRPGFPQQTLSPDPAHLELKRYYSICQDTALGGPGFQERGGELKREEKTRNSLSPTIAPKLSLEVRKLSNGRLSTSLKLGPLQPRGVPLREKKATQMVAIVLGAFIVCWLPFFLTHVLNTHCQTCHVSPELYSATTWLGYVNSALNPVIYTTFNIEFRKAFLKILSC
D2 ag-3 – qHTS of D3 Dopamine Receptor Agonist: D2 Dopamine Receptor B-arrestin Agonist Counterscreen | shares compounds with D2 ag-1 | DiscoveRx PathHunter D2 beta-arrestin, luminescence, 90 min; response scale: percent relative to full dopamine signal | Potency, µM (series often up to 76.9 µM), without a hit: top-dose activation, actives largely listed as activators | actives 5.9% (n = 2,300) | AID 720507, 2013; note: potency is the fitted concentration of half-maximal effect; % of control where 0% means no effect; nearly all actives have a fitted effect of over 70% in size
Active calls of the source: *; ? = inconclusive; nt = no result shown. In the library only some 2.4% were active in any assay of this set; here they are far more common. Unless noted, calls come from the whole dose curve; as a rule, active = well fitted activation curve with a large enough effect; inconclusive = small, poorly fitted or top-dose-only effect; inactive = flat fitted curve, though single readings scatter.

SMILES	D2 PAM-1	D2 ag-1	D2 antagonist	D2 ag-2	D2 PAM-2	B2AR arrestin	D3 ag	D2 ag-3
COc1ccccc1CN(C)C(=O)CN1CCN(C(=O)c2cccs2)CC1	-25.7	72.0*	29.4	13.7	12.3	0.0%	9.4%	?
CC(C)Oc1ccc(C(=O)NCc2cccnc2)cc1	nt	nt	nt	-3.2	-6.9	-0.7%	nt	nt
O=C(COc1ccccc1Cl)OCc1cc(=O)n2nc(C3CC3)sc2n1	9.6	0.6	nt	nt	nt	nt	nt	nt
Cc1sc2c(c1C)c(=O)n(CCc1ccccc1)c(=O)n2Cc1ccccc1Cl	4.8	nt	nt	nt	nt	nt	nt	nt
O=C(CCN1CCN(c2ccccc2)CC1)NNC(=O)Cc1c(F)cccc1Cl	-23.8	79.0*	60.2*	6.5	-39.0	-0.4%	?	14.1%
C(#Cc1ccccc1)CN1CCCCC1	-5.5	-0.5	-20.7	-3.3	-21.4	0.1%	nt	nt
COc1ccc(N2CCN(C(=O)C3CCN(S(=O)(=O)Cc4ccccc4)CC3)CC2)cc1	5.6	-1.0	nt	nt	nt	nt	nt	nt
O=C(NCCS(=O)(=O)N1CCN(c2ccccc2)CC1)c1ccccc1F	15.4	2.9	-4.4	1.7	3.5	0.2%	-6.4%	8.1%
Cc1ccc2cc3cc(C(=O)N(CC(=O)NC4CCCC4)c4cccc(C)c4C)sc3nc2c1	8.9	0.1	2.1	-4.7	-19.8	-0.2%	nt	nt
CC12CCC(C(=O)N(CCCCN3CCN(c4ccccn4)CC3)C1=O)C2(C)C (centres undefined)	-20.7	73.0*	84.4*	72.9*	57.1*	-0.6%	?	0.0708µM*
CC(C)(O)c1[nH]c2cc(F)ccc2c1C(C)(C)O	10.0	0.8	18.7	-0.3	-6.0	-0.6%	nt	nt
COc1ccc(-c2noc(CCCC(=O)O)n2)cc1	-9.6	-0.5	14.8	-4.3	-6.0	0.0%	nt	nt
COc1ccccc1NC(=O)c1ccc(NC(=O)c2ccco2)cc1	-20.2	0.3	-13.8	-3.2	1.2	-0.2%	nt	nt
O=C(c1ccc(Br)o1)N1CC=C(c2ccccc2)CC1	nt	nt	nt	2.4	-13.4	5.3%	nt	nt
C=CCNC(=O)C1=NN(c2c(F)c(F)cc(F)c2F)C(=O)CC1	8.2	0.1	-3.6	5.3	-3.9	-0.1%	nt	nt
COc1ccccc1NC(=O)c1ccc(NC(=O)CN2CCN(C(=O)c3ccco3)CC2)cc1	-7.5	51.3*	40.9*	10.8	19.5	-0.4%	?	19.9%
COc1ccc(Cc2nc(-c3ccc(Cl)cc3)no2)cc1	2.3	0.0	15.4	-5.9	-7.5	-0.1%	nt	nt
Cc1c(Cl)cccc1N(CC(=O)NC1CCCCC1)S(C)(=O)=O	-23.8	72.0*	-11.9	-4.5	-2.7	-0.1%	-3.3%	-2.5%
CC1(C)Oc2ccc3ccc(=O)oc3c2C(N2CCCCC2)C1O (centres undefined)	-6.6	-0.6	-10.3	-3.0	-1.6	-0.2%	nt	nt
Cc1nc(SCC(=O)c2c(N)n(C3CC3)c(=O)[nH]c2=O)[nH]c(=O)c1CCO	-4.6	0.4	-2.5	-3.8	0.5	-0.3%	nt	nt
O=C(C[n+]1ccccc1)Nc1cc(C(F)(F)F)ccc1Cl	3.8	-1.0	1.9	-2.4	-44.4	-2.1%	nt	nt
Cc1ccc(S(=O)(=O)C2(C(=O)NCc3ccccc3Cl)CC2)cc1	0.3	0.1	8.4	-2.4	-8.4	-0.6%	nt	nt
Cc1cc(C)cc(OCC(=O)N(Cc2cccs2)c2ccc(Cl)cc2)c1	-11.6	0.6	nt	nt	nt	nt	nt	nt
O=C(Nc1ccccc1)Nc1csc2ccccc12	-16.7	1.2	3.3	-0.8	-10.1	-0.4%	nt	nt
Clc1cccc(CN2CCN(c3ncccn3)CC2)c1Cl	-33.7	69.1*	60.7*	?	23.8	0.4%	22.9%	50.1µM*
SMILES	D2 PAM-1	D2 ag-1	D2 antagonist	D2 ag-2	D2 PAM-2	B2AR arrestin	D3 ag	D2 ag-3
N#CC1(NC(=O)COC(=O)CN2C(=O)c3ccccc3C2=O)CCCCC1	-5.1	-0.6	-9.4	5.3	0.8	0.1%	nt	nt
CC(C)C[C@H](NC(=O)c1ccc(OC2CCN(C(=O)C3CC3)CC2)cc1)C(N)=O	nt	nt	nt	-0.5	4.0	-0.5%	nt	nt
COCC(=O)Nc1nnc(-c2ccc(C(C)(C)C)cc2)s1	6.9	2.0	-1.9	-9.6	-9.9	-0.1%	16.1%	-0.1%
CC(OC(=O)/C=C/c1cccs1)C(=O)NC1CCCCC1C (centres undefined)	9.4	-0.2	8.0	-2.5	3.6	-0.3%	nt	nt
Cc1ccc([C@@H]2C[C@H]3[C@@H](CN2S(=O)(=O)c2ccc(C)cc2)C(=O)C[C@@H](c2ccc(C)cc2)N3S(=O)(=O)c2ccc(Cl)cc2)cc1	nt	nt	nt	-12.0	-2.5	nt	nt	nt
Cc1ccc(-n2nc3c(=O)n(CC(=O)NCc4ccccn4)nc(C)c3c2C)cc1	-16.9	51.7*	-5.4	0.3	-6.3	0.2%	-6.4%	-3.0%
COc1ccc(OC)c(-n2c(CN3CCC(C(N)=O)CC3)nc3ccccc3c2=O)c1	-15.3	56.5*	4.5	0.1	3.1	-0.7%	-0.2%	-0.5%
CC1C2CC(C/C2=N/NC(=O)c2cccs2)C1(C)C (centres undefined)	-8.6	-0.5	-0.8	-0.6	-2.0	0.0%	nt	nt
Cc1ccc(S(=O)(=O)Nc2ccc3c(c2)nc(CCN2CCOCC2)n3C)cc1	-5.1	-1.6	4.7	2.4	-16.9	3.1%	nt	nt
CCOc1ccc(-c2nnc(SCC(=O)NC3CC3)o2)cc1	-7.3	0.2	-10.3	4.7	-1.3	0.3%	nt	nt
CN1CCN(C(=O)N2c3ccccc3C=Cc3ccccc32)CC1	-17.8	54.5*	-11.4	-1.3	-10.0	-0.5%	-3.7%	-3.7%

Compound activity as filed in PubChem.
